# Screening data as filed in PubChem.
# Most compounds without a hit are left out; they make up all but 7.5% or so of the library.
# ELG1 DNA repair: qHTS screen for small molecules that inhibit ELG1-dependent DNA repair in human embryonic kidney (HEK293T) cells expressing luciferase-tagged ELG1. HEK293T ELG1-luciferase reporter, luminescence, 16 h; DNA damage induced by 5-fluorouridine. Potency, µM (doses to about 46.1 µM), most hits filed as inhibitors. 2.3% of 330,000 active; note: nearly all actives have a fitted effect of over 55% in size
#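 Overnight (16 hr) co-exposure of 2,000 cells/well to 5-fluorouridine and compound at 37 °C preceded detection. Luciferase was quantified via ONE-Glo luminescence; loss of signal denotes inhibition.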
# RORg inh: qHTS for inhibitors of ROR gamma transcriptional activity; Nuclear receptor ROR-gamma (Mus musculus), P51450; Drosophila S2 Gal4-RORgamma UAS-luciferase reporter, 20 h; Potency, µM (highest dose often 53.6 µM), usual class: inhibitors; 5.4% of 310,000 active; note: nearly all actives have a fitted effect of over 60% in size
#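 Compounds are pin-transferred onto Drosophila Schneider cells expressing a copper-inducible Gal4–ROR gamma transactivation domain fusion. After 1 hr, copper sulfate is added to 700 uM final; luciferase is read 20 hr later.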
# TSHR antagonist: Antagonists of the Thyroid Stimulating Hormone Receptor: HTS campaign; activity change, negative = inhibition, % at 11.5 µM; TSHR-expressing cells, TSH-stimulated cAMP HTRF, 2 h; active compounds read low; Thyrotropin receptor (Homo sapiens), P16473; 0.2% of 330,000 active;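 active = activity change below a set negative limit, meaning inhibition stronger than a set level, cut at about -70% in these data; inconclusive = activity change between two set negative limits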
#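 Read-out is FRET at 665 nm (cryptate excitation 337 nm) from a cryptate-tagged anti-cAMP antibody, competed by cell cAMP against cAMP-d2. Compounds are tested on freshly harvested TSHR cells challenged with 4nM TSH (EC80) for 2 hours at 37 deg C.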
# VP16 counter: VP16 counterscreen qHTS for inhibitors of ROR gamma transcriptional activity; Drosophila S2 Gal4-VP16 UAS-luciferase, luminescence, 20 h; Potency, µM (highest dose often 53.6 µM), most hits filed as inhibitors; 3.5% of 310,000 active; AID 2546, 2010;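 note: Gal4-VP16 expression switched on by copper sulfate through the metallothionein promoter; nearly all actives have a fitted effect of over 50% in size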
# B2AR arrestin: qHTS assay of beta-arrestin-biased ligands of beta2-adrenergic receptor | beta-arrestin recruitment to beta2AR, cell-based reporter | Potency, µM (top dose mostly 46.1 µM), usual class: activators | 0.02% of 330,000 active; note: nearly all actives have a fitted effect of over 65% in size
# Target sequence (P07550 whole entry, looked up): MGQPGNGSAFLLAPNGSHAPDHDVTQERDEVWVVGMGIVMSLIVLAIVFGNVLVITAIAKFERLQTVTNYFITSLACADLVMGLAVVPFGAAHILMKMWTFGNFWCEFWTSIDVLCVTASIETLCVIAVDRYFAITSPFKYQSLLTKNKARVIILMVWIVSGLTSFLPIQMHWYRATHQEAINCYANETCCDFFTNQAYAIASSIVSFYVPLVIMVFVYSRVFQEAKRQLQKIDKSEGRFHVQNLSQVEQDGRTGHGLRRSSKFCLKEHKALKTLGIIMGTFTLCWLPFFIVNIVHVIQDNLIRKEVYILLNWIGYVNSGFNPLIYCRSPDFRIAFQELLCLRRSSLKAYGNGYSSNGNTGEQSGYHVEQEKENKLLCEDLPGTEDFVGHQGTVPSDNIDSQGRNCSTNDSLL
# A number is an active result; - = inactive; ? = inconclusive; . = no result shown; [ ] = another dose, or the depositor's remark. Unless noted, calls come from the whole dose curve; as a rule, active = well fitted curve in the direction sought with a large enough effect; inconclusive = small, poorly fitted or top-dose-only effect, or another doubt; inactive = no such curve, though single readings can be large; an effect the other way counts as inactive or inconclusive.
SMILES,ELG1 DNA repair,RORg inh,TSHR antagonist,VP16 counter,B2AR arrestin
CCOC(=O)C1(CCOc2ccccc2)CCN(Cc2nccn2CC)CC1,?,5µM,-,?,-
CC(C)(C)N(Cc1ccccc1)C(=O)COC(=O)CCN1C(=O)C2CC=CCC2C1=O (centres undefined),-,.,-,.,-
Cc1cccc(NC(=O)c2nc[nH]c2C(=O)Nc2cccc(C)c2)c1,-,1.41µM,-,2.82µM,-
Cc1ccc(-c2cc(C(=O)NCc3ccco3)c3ccccc3n2)s1,-,?,-,?,-
CN(CCO)C(=O)c1ccc(-c2nn(C)c(=O)c3ccccc23)cc1,-,-,-,-,-
COc1ccc(-c2cc(C(=O)N(C)CCc3ccc(OC)c(OC)c3)c3ccccc3n2)cc1,-,5µM,-,-,-
COc1ccc2[nH]c(=O)c(CN(Cc3ccco3)C(c3nnnn3Cc3ccccc3)C(C)C)cc2c1 (centres undefined),?,?,-,-,-
COc1ccc(Cc2n[nH]c(=S)n2-c2ccc3c(c2)OCCO3)cc1,-,8.9µM,-,-,-
O=C(CSc1nnc2c(n1)[nH]c1ccc(S(=O)(=O)N3CCOCC3)cc12)Nc1ccccc1Cl,-,-,-,-,-
CCc1nc2ccccc2c(C(=O)OCc2nnc(-c3ccccc3)o2)c1C,20.6µM,-,-,-,-
CC1(C)Oc2ccc3ccc(=O)oc3c2/C(=C/NNC(N)=O)C1=O,-,?,-,-,-
CCOC(=O)c1cccc(NC(=O)CSc2nc3cccnc3n2C)c1,18µM,?,-,-,-
Cc1cc(OCCOc2cccc3cccnc23)cc(C)c1Cl,-,20µM,-,-,-
Cc1ccnc(NC(=O)CNC(=O)c2cccs2)c1,-,.,-,.,-
COCCCNC(=S)N/N=C/c1ccc(O)cc1,-,13µM,-,-,-
Cc1cnc(=O)[nH]c1SCc1ccc([N+](=O)[O-])cc1,-,-,-,-,-
COc1ccccc1CNC(=O)CN1C(=O)NC2(CCCCCCC2)C1=O,-,.,-,.,-
CCOc1ccccc1NC(=O)CCCN1C(=S)NC(C)(C)CC1C (centres undefined),-,14.1µM,-,?,-
CN(C)c1ccc(C=Nc2ccc(N(C)C)cc2)cc1,?,?,-,?,-
CCOC(=O)c1c(-c2ccc(OC)cc2)csc1NC(=O)CNCc1ccco1,?,5.01µM,-,5.62µM,-
N#Cc1ccc(-c2ccc(C3Nc4ccccc4C(=O)N3O)o2)cc1 (centres undefined),-,.,-,.,-
CC(C)(C)OC(=O)NCC(=O)NNC(=O)C(C(=O)OCc1ccccc1)c1ccccc1 (centres undefined),-,.,-,.,-
COc1cc(-c2cc(C(=O)N3CCN(c4ccccn4)CC3)c3ccccc3n2)cc(OC)c1OC,8.2µM,-,-,-,-
CCOC(=O)c1cccc(Nc2nc(-c3cccnc3)nc3ccccc23)c1,9.2µM,?,-,?,-
FC(F)(F)c1ccccc1-c1ccc2ncnc(NC3CCNCC3)c2c1,.,-,.,-,.
SMILES,ELG1 DNA repair,RORg inh,TSHR antagonist,VP16 counter,B2AR arrestin
COc1c(O)cc2c(-c3ccccc3)cc(=O)oc2c1OC,.,?,.,-,.
Cc1cc(C(=O)N/N=C/c2sccc2C)no1,?,?,-,?,-
COc1ccc(-c2ccc(/C=C3/C(=N)N4C=CSC4=NC3=O)o2)c([N+](=O)[O-])c1,?,2.51µM,-,3.55µM,-
CNS(=O)(=O)c1ccc2c(c1)C(=O)c1cc(S(=O)(=O)NC)ccc1CC2,-,.,-,.,-
O=C1CCC[C@@H](C(C(=O)OCc2ccccc2)C(=O)OCc2ccccc2)C1,.,-[10 µM],.,-[10 µM],.
c1csc(-c2nc3nc4ccccc4nc3n2Cc2ccc3c(c2)OCO3)c1,?,?,-,-,-
CCOc1ccc(NC(=O)COc2ccc(C(=O)NCC3CCCO3)cc2OC)cc1 (centres undefined),-,.,-,.,-
CCOC(=O)CN1NC2(CCCCCCC2)NC1=S,-,4µM,-,-,-
Nc1cc(Cl)nc(N/N=C/c2c(O)ccc3ccccc23)n1,?,0.63µM,-,11µM,-
CCOc1ccc(NC(=O)CSc2nc3nc4c(cc3c(=O)n2CC)COC(C)(C)C4)cc1,?,-,-,-,-
CN(CC(=O)Nc1cccc(F)c1)C(=O)C1CC(=O)N(Cc2ccccc2)C1 (centres undefined),-,-,-,-,-
